T1: FBXL12, Q9NXK8
T1 chain: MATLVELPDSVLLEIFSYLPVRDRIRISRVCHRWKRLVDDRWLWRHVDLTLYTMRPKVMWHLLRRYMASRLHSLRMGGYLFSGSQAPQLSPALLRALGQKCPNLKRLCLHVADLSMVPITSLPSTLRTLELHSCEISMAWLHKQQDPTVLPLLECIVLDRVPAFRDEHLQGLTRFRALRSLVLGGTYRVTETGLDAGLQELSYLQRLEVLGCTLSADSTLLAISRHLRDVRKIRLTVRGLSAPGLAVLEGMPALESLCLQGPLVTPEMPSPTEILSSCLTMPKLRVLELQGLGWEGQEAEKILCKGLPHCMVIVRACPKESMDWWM

B1: FBXL12_hotspot_52_64 (protein)
chain: MRTVTIRVRIESPDMAMARRTTETAAAIARGLAAAGVRVVLEVEAAHLEALRFATRELARVAAELGAELRVRVHPSLDPEEVERVYREALAEAEAEAAAA
B2: FBXL12_hotspot_35_57 (protein)
chain: MRTVVVQNAGSSLEGVRYAALAALVAVRVLGARLEVQISPDASREQRLILAAAEALASGRPLEEVVAERGLSEEELEEVRRIAEELRAEAERAVAELRAR
B3: FBXL12_hotspot_59_74 (protein)
chain: MLEIRVSAHPDESTEQIKNTIRYAVEMIKELIERGLIEDAIAAIRSLGRSVTEIVIRRKNEEVYNFFLELLEELKEIANPEVKKVIDEVIKEFKERVKKA
B4: FBXL12_hotspot_35_60 (protein)
chain: MRTVRVVFEGTSPEGARYMALAAALAARELGARVEVRLDPSESREVKVIAAALRVLAEGRPLEEVVEELGLTEEEIEEMEKILEELREEVERLSAELRAR
B5: FBXL12_hotspot_109_4 (protein)
chain: MTRILVGAATTPEAARHTFSTIVEIAKGLKDEEVIAVLVVLDDPEMRAIAERAAEELRALGAEVRLEVAPTLEALEAARARLLAEAEAEADARDAAAAAA
B6: FBXL12_hotspot_59_85 (protein)
chain: MRVVIVRGPVEEAARRITELLEAIAELLREIPQDERAERLVEIALSLLEEAVRLVEEGLDEELARRVIEAAERAAEEATPEQAERLNEAIERLREAIERR
B7: FBXL12_hotspot_59_80 (protein)
chain: MRVIRISGEPEQRIRQFELYSDALIELIKEHKGTPEAERLEEMLVGLFKYMLEVAKKEKNVELLETLVKQARKALPHVSPEYAKELEKIIKEAEKAIAEL
B8: FBXL12_hotspot_59_72 (protein)
chain: MRRVVVRGPPEQALAQALALLEALLALLVEHEGTPDEPRLLELLESTYRELLRTARALGDAAAIERARAAIEAAKARLSPATAARLAEAVARAEAEVEAE
B9: FBXL12_hotspot_59_81 (protein)
chain: MRRIIIRGEPEQRLRQFEALAKALIELIKEHKGTPEAERLEEMLVGLFEEALKYAKEEKDVELLEALIKLAKEALPYVSPEYQKRLEKIIEEAEKAIKEF
B10: FBXL12_hotspot_67_86 (protein)
chain: MLRLLVIRIRAETVEEARRSLALAEAYVRAARARGWRVLVVAWAATPEVAALFRERLAELEREYGARTVLIEDRENGEEELARTTARLKAELLAEMDEEE
B11: FBXL12_hotspot_35_61 (protein)
chain: MRVVRVVFEGTSVEGARYMALAALLAKEALGAKVEIELSPSESREVRVIAAALRMLAEGKSIEEVKEELGLSEEEVEEMKRLAEELRAETAELLAELKAR
B12: FBXL12_hotspot_52_65 (protein)
chain: MRTVELVLVLQGDDVEAARRLLDRGVAIAEGLKAAGVRVRVVIEYSGSLESVPAVVEAMRRFKALGAEVRVVVSDDPALAEARAALRAAAEELGAEFVVR
B13: FBXL12_hotspot_35_59 (protein)
chain: MRTVRVVFRGTSPEGARYMALAAALAAKELGARVEIEIDPNESREVRIIAGALMVLAEGRSLEEVVEELGLTEEEVEEMKRIAEELRKETERLAAELRAR
B14: FBXL12_hotspot_59_71 (protein)
chain: MRRVVVRGDPEAALRQARALLEALLELLVRHEGTPQEPRLLELLESTYRELLRTARELGDEAAIAAARAAIEAAEKRLSPELAARLRAAVAAAEAAVEAE
B15: FBXL12_hotspot_35_58 (protein)
chain: MRVVVVRFEGSSEEGALYMATAALLAQRVLGARVVVEIHPDESREVRIIAAALRHLAEGLSWEEIREELGLTEEEMERARELAERLRAEVERLAAELRAR
B16: FBXL12_hotspot_59_82 (protein)
chain: MVTVRVRGPLEQALAQALALLRAATALLAELADSPKRPKLLEIYKAVLREAVRLATEAGDEEALAEIERLLAEARAAVSPEDAAELEEAYAEARREAAAA
B17: FBXL12_hotspot_59_79 (protein)
chain: MRRIIVRGEPEQVIKQTRALADALIALIDEHRGTPEQARLEDMLVGLFEETIKYAKEIGDVELLETIVELADRALPHVSPEYQKRIEELRKEALEAIKKL
B18: FBXL12_hotspot_54_67 (protein)
chain: KTVTLVLRATTVEALRTTLATGVAIAKGLLAAGIRVRVVIRADSEDVLEATRIATRAAAELEALGAEDITVEIKVETEEEREEVEREAARVRAEAEAERA
B19: FBXL12_hotspot_59_78 (protein)
chain: MRRIIISGEPEQRIKNLKELSDALIELIDKHKGTPEAERLEEMLVGLFEEALEQAKKEKDLELLETLKKEIEKAKPHVSPEYAEKLEELLKEVEKEIAEL
B20: FBXL12_hotspot_54_68 (protein)
chain: KTVLLVVRATTVEALRRTLETAVAIAEGLLAAGHRVRVEIRVDSEDVLEATRLATRAAERLEALGAEDIRVEVRVETEEEKEEVERVAEETRREERERRA
B21: FBXL12_hotspot_109_3 (protein)
chain: KSVIVVLASGSPEHAETTFQTGVEIVKGLAEAGVKVGLLILTTKENEAIAEKALEEVKDYVAVSELVVFPTKEEFEAQLDKVKEEKIKRLEEKLEKLEEE
B22: FBXL12_hotspot_59_75 (protein)
chain: MLEIRVSAHPDESLEAIKRTVEYAIEMIKELIKRGRIEDAKAAIRSVTRSVTEIVIRKGNEELAEHFLELLEELKEIANEEVKKVIEEAMEEFRERVAAA
B23: FBXL12_hotspot_54_69 (protein)
chain: KTVLIVVEAETLPALERSLATALEIARGLRAAGVRVEVRIRVRHPDVAAAAEAATRAAAEFRELGAERIEVEIETATEEDRERAEAARRETEARLAAEKA
B24: FBXL12_hotspot_59_84 (protein)
chain: MRKVVIRGPPEQALANALALLRAAVELLKEHAGSELAPRILEFFLSTLKEAVRAAIALGDEEALEEIERLVEEAQEAVDEEDARRLREALERAREEAEAA
B25: FBXL12_hotspot_35_62 (protein)
chain: MRRVVVRFTSPTPEGARYMAVTALLASRELGAEVEIEVAPDASLEIRRIAAALYALVTGVPVSEALARFGLPESEAPAVEAEAERLRAEVDEELARLRAR
B26: FBXL12_hotspot_59_77 (protein)
chain: MRRIIISGPSEQRIRNLREFSDALIELIDKHKGTPEAERLEEMLVGLFEESLKIAKEEKDVELLKELKKLVEEAIPHVSPEYAERLKKILEEIEKELAEL
B27: FBXL12_hotspot_59_76 (protein)
chain: MRRIILRGPPEQRRANLVAYSDALIKLIKEHKGTPEAERLEEMLVGLFEEALRQAEAERDRALLETLAEQVKKAIPFVSPEYAKRLEEILERIERALAEL
B28: FBXL12_hotspot_54_70 (protein)
chain: KVVTIRVRAETIEAARRTVETAVEIARGLREAGIEVEVELELEAEDVEAAARLAAEARHAFERIGARRIEVRLRLARPEDAPVFERLFAEELERLRREEE
B29: FBXL12_hotspot_52_63 (protein)
chain: MRTVTIVVSVESPDMEMARRTTETAAAIAEGLAAAGVRVVLVVRAAHADALAFATRRLAEVAARLGAELRVETHPSLDPAEVAAIAAAARAAAAAAAAAA
B30: FBXL12_hotspot_54_66 (protein)
chain: KTVTLVVRAETVEALRTTLATALAIAEGLLAAGITVRVEIRARSEDVLEATRLATRAAERLEALGAEDIRVEVEVETEEERREVERVAEEERRRERERRA
B31: FBXL12_hotspot_59_83 (protein)
chain: MIEVRVRGPVEEALRRALELLRAARELLKKHKDSPLYPRILEIFESALREAVRLAVEAGDEEALREAEEIVEEAEKVVSPEDAERLREALERAKREAEEE
B32: FBXL12_hotspot_59_73 (protein)
chain: MVEVVIRGPLEQAIEQALALLKAAAELIVKHEGTEKQERLVSIFISTLRELYRLAAEAGDEEAIEEADKIVKELMEKVDPETAAKLKAEREAIKKELAAA

Molecular target: T1, FBXL12, Q9NXK8
Assay: median log2 fold change of GCK-ALFA target abundance (FLAG IP / Myc IP barcode read proportion) (log2 ratio); each designed protein is fused to an ALFA-tag nanobody in HEK293 cells to bring the named protein to FLAG-tagged glucokinase (GCK); Myc marks an untargeted standard; higher = target protein stabilised (more abundant)
Settings: target protein: 3xFLAG-MCP-GCK-ALFA reporter; HEK293 landing pad (RPLP)
Procedure, shortened: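 HEK293 landing-pad cells received a recombined binder library fused to the ALFA nanobody and were induced with 2 μg mL^−1 doxycycline, then transfected with a plasmid encoding a FLAG-tagged target and a Myc-tagged standard. Lysates were collected after 48 h for anti-FLAG and anti-Myc immunoprecipitation, and the circular RNA barcodes were reverse transcribed, amplified and sequenced. Target abundance for each binder is the median log2 ratio of FLAG to Myc barcode read proportions. Barcodes had to reach a proportion of at least 10^−7 in both replicates, each binder needed at least 3 barcodes per replicate, a pseudocount of 10^−6 was applied, and the two replicates were pooled.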

Point of comparison: B14, “median log2 fold change” value -0.323. Against it:
- B1 — within 0.2 log units, -0.455
- B2 — higher, -0.0958
- B3 — higher, 0.185
- B4 — within 0.2 log units, -0.434
- B5 — lower, -0.542
- B6 — within 0.2 log units, -0.444
- B7 — within 0.2 log units, -0.4
- B8 — higher, -0.077
- B9 — within 0.2 log units, -0.417
- B10 — within 0.2 log units, -0.304
- B11 — within 0.2 log units, -0.36
- B12 — within 0.2 log units, -0.218
- B13 — within 0.2 log units, -0.274
- B15 — within 0.2 log units, -0.372
- B16 — within 0.2 log units, -0.218
- B17 — within 0.2 log units, -0.207
- B18 — higher, -0.0916
- B19 — higher, 0.0323
- B20 — within 0.2 log units, -0.347
- B21 — higher, 0.364
- B22 — within 0.2 log units, -0.31
- B23 — higher, -0.0113
- B24 — lower, -0.544
- B25 — higher, 0.1
- B26 — higher, 0.0852
- B27 — within 0.2 log units, -0.366
- B28 — higher, -0.0489
- B29 — lower, -0.889
- B30 — within 0.2 log units, -0.267
- B31 — higher, -0.0926
- B32 — within 0.2 log units, -0.363
